Compound activity deposited in PubChem BioAssay by The Scripps Research Institute Molecular Screening Center.
GALR2 ag: agonists of human galanin receptor 2 (GALR2); O43603; GALR2-expressing cells, agonist activation read-out; activation, % (test concentration not listed); hit rate 0.48% among 140,000; in the data active = activation above about 5%, passing the limit was not always enough;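 note: 0% = vehicle buffer wells and 100% = reference agonist at full effect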
S1P2 agonist: agonists of human S1P2 receptor | AID 729 | hit rate 0.46% among 97,000 | S1P2-expressing cell line, agonist reporter read-out | O95136 | activation, % at 4.5 µM; in the data active = activation above about 16%;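 note: 0% = vehicle low control and 100% = maximal reference agonist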
Target sequence (O95136 whole entry, looked up): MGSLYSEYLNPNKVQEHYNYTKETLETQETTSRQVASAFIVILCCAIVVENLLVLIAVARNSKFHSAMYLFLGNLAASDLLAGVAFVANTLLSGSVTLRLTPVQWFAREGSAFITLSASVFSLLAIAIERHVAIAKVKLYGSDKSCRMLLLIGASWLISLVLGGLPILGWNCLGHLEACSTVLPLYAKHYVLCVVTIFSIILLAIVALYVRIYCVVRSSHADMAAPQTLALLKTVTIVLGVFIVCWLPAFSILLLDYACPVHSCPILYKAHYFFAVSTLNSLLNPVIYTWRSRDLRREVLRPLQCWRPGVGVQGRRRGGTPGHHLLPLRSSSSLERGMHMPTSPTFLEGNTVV
S1P2 antag: S1P2 (human) receptor antagonism; cell-based S1P2 antagonist assay, inhibition at 5 uM; O95136; hit rate 0.21% among 97,000; AID 736; inhibition, % at 5 µM; in the data active = inhibition above about 45%;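 note: CRE beta-lactamase reporter cells expressing human S1P2 stimulated with S1P; 0% = agonist at EC80 alone and 100% = agonist plus reference antagonist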
GALR2 blocker: GALR2 (human) receptor antagonism. O43603. inhibition, % at 4 µM. GALR2-expressing cells, antagonist mode. hit rate 0.39% among 140,000;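 note: cells stimulated with galanin 1-16 at roughly its EC80; 0% = agonist challenge control and 100% = basal control without agonist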
GALR2 blk conf: GALR2 (human) antagonism confirmed | GALR2-expressing cells, antagonist mode, inhibition | shares compounds with GALR2 blocker | inhibition, % at 4 µM | hit rate 60% among 480;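 note: cells stimulated with galanin at about its EC80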
BLA inhib ctr: inhibits beta-lactamase reporter in GALR2 antagonist counterscreen | shares compounds with GALR2 blocker | CHO NFAT-BLA reporter, beta-lactamase FRET, thapsigargin-stimulated | inhibition, % at 4.2 µM | hit rate 36% among 480 | AID 867;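 active = inhibition above the mean inhibition across tested compounds plus 3 SD, cut at about 27% in these data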;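 note: 0% = 500 nM thapsigargin stimulated wells and 100% = unstimulated BSA only wells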
An asterisk follows results filed as active; · = no result given. Compounds with a hit are over-represented: about 1.2% of the library has one in this group of screens. Cut-off read from the data, not from the text of the source, unless noted: active = inhibition above about 27%; inactive = the rest.

SMILES	GALR2 ag	S1P2 agonist	S1P2 antag	GALR2 blocker	GALR2 blk conf	BLA inhib ctr
O=C(NCCN1C(=O)CCC1=O)c1ccncc1	-1	-2	20	-5	·	·
CCOC(=O)CCc1nc2ccccc2[nH]c1=O	-2	-4	-19	-8	·	·
CC(=O)Nc1cn(C(C)=O)c(C)n1	-3	·	·	29*	14	6
CCCCOc1ncnc2c1[nH]c1ccccc12	-2	-10	31	36*	45*	14
CCCN(CCC)S(=O)(=O)c1ccc(C(=O)N2CCCc3ccccc32)cc1	1	-3	8	-18	·	·
CCOC(=O)C1=C(O)c2ccccc2C(=O)/C1=C\c1ccc(C)cc1	-1	·	·	30*	15	14
CNC(=O)NC(=O)C(C)OC(=O)c1c2c(nc3ccccc13)/C(=C/c1cccs1)CC2 (configuration not stated)	6.6*	·	·	49*	41*	48*
COc1ccc(OC)c(NC=C2C(=O)OC3(CCCCC3)OC2=O)c1	0	-3	-13	50*	5	5
Cn1c(=O)c2c(nc(OCc3ccccc3)n2C)n(C)c1=O	0	1	9	-12	·	·
O=C(Nc1cccc(C(F)(F)F)c1)N(Cc1ccc(Cl)cc1)CC(O)C(F)(F)F (configuration not stated)	-2	-2	21	10	·	·
CC1(C)CC(=O)C2=C(C1)N(c1cccc(O)c1)C1=C(C2)C(=O)CC(C)(C)C1	2	0	26	43*	25	25
